This is a sample that favours compounds with a hit; in the whole collection about 1.2% have one here.
S1P2 ag = S1P2 receptor agonists, primary screen, cell-based | S1P2-expressing cell line, agonist reporter read-out | AID 729, 2007 | 97,000 compounds, 0.46% hits | activation, % at 4.5 µM | Sphingosine 1-phosphate receptor 2 (Homo sapiens), O95136; in the data active = activation above about 16%;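 also: 0% = vehicle low control and 100% = maximal reference agonist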
Target sequence (O95136 whole entry, looked up): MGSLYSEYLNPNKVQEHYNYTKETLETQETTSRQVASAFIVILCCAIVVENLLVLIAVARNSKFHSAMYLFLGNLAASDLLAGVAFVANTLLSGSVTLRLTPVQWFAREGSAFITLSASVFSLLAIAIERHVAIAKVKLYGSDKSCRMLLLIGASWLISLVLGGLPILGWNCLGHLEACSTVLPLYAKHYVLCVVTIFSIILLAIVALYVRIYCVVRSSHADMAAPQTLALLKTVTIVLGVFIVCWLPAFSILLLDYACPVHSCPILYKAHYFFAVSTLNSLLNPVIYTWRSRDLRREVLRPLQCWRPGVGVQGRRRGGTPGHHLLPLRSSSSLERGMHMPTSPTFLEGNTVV
GALR2 agonist = GALR2 receptor agonists, primary screen, cell-based; GALR2-expressing cells, agonist activation read-out; activation, % (concentration not given with the values); 140,000 compounds, 0.48% hits; Galanin receptor type 2 (Homo sapiens), O43603; in the data active = activation above about 5%, passing the limit was not always enough;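 also: 0% = vehicle buffer wells and 100% = reference agonist at full effect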
S1P2 antag = human S1P2 receptor antagonists, primary screen, cell-based; cell-based S1P2 antagonist assay, inhibition at 5 uM; inhibition, % at 5 µM; 97,000 compounds, 0.21% hits; AID 736, 2007; in the data active = inhibition above about 45%;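 also: CRE beta-lactamase reporter cells expressing human S1P2 stimulated with S1P; 0% = agonist at EC80 alone and 100% = agonist plus reference antagonist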
GALR2 antag = GALR2 antagonists in receptor-expressing cells, primary screen | antagonist mode | inhibition, % at 4 µM | 140,000 compounds, 0.39% hits | AID 828, 2007; in the data active = inhibition above about 27%;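 also: cells stimulated with galanin 1-16 at roughly its EC80; 0% = agonist challenge control and 100% = basal control without agonist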
* marks the source's active call; other numbers are inactive results; / = no result shown.

SMILES | S1P2 ag | GALR2 agonist | S1P2 antag | GALR2 antag
CCCC(=O)Nc1nc(C)c(-c2csc(Nc3cc(OC)ccc3OC)n2)s1 | -6.1 | 0.4 | 17.1 | -19.3
COC(=O)[C@H](Cc1ccccc1)NC(=O)NCc1ccccc1OC | -7.2 | 0.3 | -19.0 | -5.5
O=C(Cc1c[nH]c2ccccc12)Nc1nc2ccccc2[nH]1 | 608.7* | -1.5 | 10.1 | 18.3
CC1CCCCC1NS(=O)(=O)c1ccc(S(=O)(=O)NCc2ccncc2)cc1 (centres undefined) | -3.3 | -0.3 | 55.0* | 23.4
COC(=O)c1sc(N)c(C(=O)OC)c1CSc1nc2sc3c(c2c(=O)n1C)CCC3 | 26.8* | -2.0 | -29.4 | 14.1
Cc1ccccc1Cn1nc(C)c(NC(=O)c2cc3nc(-c4ccco4)cc(C(F)(F)F)n3n2)c1C | -2.9 | 0.0 | -10.9 | -4.2
COc1ccc(-c2cc(-c3ccc(Br)cc3)nc3ncnn23)cc1OC | -1.2 | 0.8 | -15.9 | 18.5
O=C(O)C1C(c2ccccc2)C(C(=O)Oc2ccccc2)C1c1ccccc1 (centres undefined) | -5.9 | -0.6 | 9.0 | -3.9
CCCNC(=O)COC(=O)c1ccccc1OCc1ccc(Cl)cc1 | -5.8 | -0.9 | -9.9 | -8.3
CCc1ccc(CCC(=O)Nc2sc3c(c2C#N)CCCC3)o1 | -4.8 | 0.2 | -7.0 | -6.4
CCCn1c(-c2cc(OC)c(OC)c(OC)c2)nc2nc3ccccc3nc21 | 16.7* | -0.8 | 5.4 | -9.7
CCCCCC(=O)Nc1nc(C)c(-c2csc(Nc3cc(Cl)ccc3OC)n2)s1 | 16.8* | 1.1 | -18.7 | -18.6
COc1ccc(-c2cn3c(C)c(C(=O)Nc4ccncc4)sc3n2)cc1 | -8.7 | -5.3 | 19.3 | 7.4
NC(=S)c1cc2ccc(O)cc2oc1=O | 37.6* | 14.0* | -52.2 | -1.4
COc1cc(S(=O)(=O)N2CCOCC2)ccc1NC(=O)COC(=O)CC12CC3CC(CC(C3)C1)C2 | -4.8 | -0.5 | -9.1 | -2.5
CN1CCN(C(=O)CCc2nc3ccccc3n2-c2ccccc2)CC1 | / | -0.8 | / | -3.7
CC(/C=C/c1ccco1)=N/NC(=O)OC(C)(C)C | / | -0.3 | / | -1.7
CCC(C)NC(=O)C1CCN(c2nc(OC)nc(OC)n2)CC1 (centres undefined) | 22.4* | -1.6 | -4.3 | -3.4
CCCOc1ccccc1C1C(C(=O)OC)=CN(C(C)C)C=C1C(=O)OC | 32.2* | 29.1* | -15.7 | -12.4
CCNc1ccc2c(Cl)cc(=O)oc2c1 | -4.5 | 6.3 | 47.4* | 15.7
O=C(N/N=C/c1ccc(Br)o1)c1ccc2c(c1)OCCO2 | / | -0.9 | / | 5.5
Cc1nc2sc3c(NCc4ccco4)ncnc3c2c2c1COC(C)(C)C2 | 26.5* | -1.6 | -34.1 | -13.5
CCN1CCN(CCNC(=O)C2CCCN(Cc3nc(-c4cccc(Cl)c4)oc3C)C2)CC1 (centres undefined) | -2.8 | -2.7 | 19.4 | -1.9
CC(C)(C)NC(=O)CSc1nc2ccccc2n1-c1ccccc1 | -4.2 | -4.2 | 4.5 | 1.7
COc1cc2c(cc1NC(=O)c1cccc(S(=O)(=O)N(C)C)c1)oc1ccccc12 | / | -0.3 | / | -10.6
SMILES | S1P2 ag | GALR2 agonist | S1P2 antag | GALR2 antag
CN(C)S(=O)(=O)c1cccc(NC(=O)CN2C(=O)C3C4C=CC(C4)C3C2=O)c1 (centres undefined) | / | -0.7 | / | -1.2
CSc1nc(SCCO)c2sc3nc(-c4ccco4)c4c(c3c2n1)CC(C)(C)OC4 | 7.2 | 6.3* | -18.4 | 7.5
CN1CCN(Cc2nc3ccccc3c(=O)n2Cc2nc(-c3ccc4ccccc4c3)cs2)CC1 | / | 7.7* | / | 11.0
O=C(O)CCCC(=O)N1CCN(c2nc(-c3ccccc3)c3ccccc3n2)CC1 | 37.9* | -1.2 | -6.5 | 12.6
COc1cccc(Nc2nc3ccccc3nc2-n2nc(C)cc2C)c1 | 38.0* | 23.3* | -47.6 | -0.7
CC(C)(C)NC(=O)CSc1nc(O)cc(=O)[nH]1 | / | 1.6 | / | -9.7
COc1cccc2cc(/C(C)=N/Nc3nc(-c4cc(C)ccc4C)cs3)c(=O)oc12 | -11.3 | -1.9 | -11.6 | -2.6
COc1ccc(CC(=O)Nc2ccc(-c3noc(COc4ccccc4C)n3)cc2)cc1 | / | 7.8* | / | 4.3
O=C1N/C(=N\N=C\c2ccc3ncccc3c2)SC1Cc1ccc(SC(F)F)cc1 (centres undefined) | -6.2 | -2.2 | 8.2 | 2.2
COc1cc2c(cc1OC)-c1cc(NC3CCCCCCC3)nc(=O)n1CC2 | 50.0* | 1.1 | -5.9 | -15.4
CC(C)OC(=O)/C(C#N)=C/c1c[nH]c2ccccc12 | / | 0.2 | / | -2.8
O=C(CCn1c(SCC(=O)NCc2ccco2)nc2ccccc2c1=O)NCCc1ccccc1 | 0.5 | -0.8 | 15.3 | -5.6
COc1ccc(CC(C)N2CCN(c3cccc(C(F)(F)F)c3)CC2)cc1OC (centres undefined) | -3.7 | -0.9 | -21.2 | -10.7
CSc1ccc(/C=N/NC(=O)COc2ccc(Br)cc2Cl)cc1 | / | 0.0 | / | 4.1
CCN1C=C(C(=O)OC)C(c2cccc(C)c2)C(C(=O)OC)=C1 | 12.7 | 14.0* | -8.9 | 6.0
Cc1ccc(NC(=O)COC(=O)C(NS(=O)(=O)c2ccc(Cl)cc2)C(C)O)cc1C (centres undefined) | / | -1.5 | / | 11.1
CCOC(=O)c1ccc(NC(=S)N2CCSC2c2ccc(OC)cc2)cc1 (centres undefined) | / | 1.0 | / | -15.9
COC(=O)C1=CN(C(C)C)C=C(C(=O)OC)C1c1cccc(OC)c1 | 12.5 | 21.1* | -16.8 | 2.9
Cc1ccc(N=C2NC(=O)CS2)c(C)c1 | -1.8 | -0.1 | 18.7 | -0.2
COc1cc(CNC2CCCCC2OC)cc(OC)c1OC (centres undefined) | / | -0.6 | / | -8.1
COCCCNC(=O)c1c(N)n(-c2ccc(S(N)(=O)=O)cc2)c2nc3ccccc3nc12 | 10.2 | 3.3 | -20.4 | 3.8
CCC(C)NC(=O)c1ccccc1C(=O)NC(C)CC (centres undefined) | -0.7 | -1.8 | 58.1* | -15.8
Cc1ccc(S(=O)(=O)N(C)C)cc1NS(=O)(=O)c1ccc(Cl)s1 | / | -2.5 | / | 8.9
CC(CNS(=O)(=O)c1ccccc1)(c1ccccc1)N1CCOCC1 (centres undefined) | / | -0.1 | / | -1.8
CCNC(=S)SCCOc1ccccc1C | / | 0.4 | / | -1.4
SMILES | S1P2 ag | GALR2 agonist | S1P2 antag | GALR2 antag
O=C1N/C(=N\N=C\c2cccnc2)SC1Cc1ccc(SC(F)F)cc1 (centres undefined) | 30.5* | -0.9 | -15.6 | 11.2
Cc1cccc(NC(=O)Nc2ccc(C#N)cc2)n1 | / | -3.2 | / | 37.8*
OCCN(CCO)c1ncnc2c1sc1nc(N3CCOCC3)c3c(c12)CCCC3 | 23.0* | 0.9 | -51.4 | 2.3
CCCOc1ccccc1C1NC(=O)NC(C)=C1C(=O)OCCOCC (centres undefined) | -5.9 | -2.1 | 16.8 | -10.9
CCOC(=O)c1ccc2c(c1)nc(-c1ccc(F)cc1)c1nccn12 | / | -0.9 | / | -1.3
CCOc1cc(C(=O)CSc2nnc(CNc3ccc(Cl)cc3)o2)ccc1NC(=O)CC | 10.1 | 7.8* | 47.0* | 26.9
c1ccc(-c2nc(N3CCNCC3)nc3ccccc23)cc1 | 20.4* | 7.8 | -17.9 | 13.3
CCCn1c(NCc2c[nH]c3ccccc23)nc2ccccc21 | 21.5* | -0.7 | -30.6 | 2.0
O=S1(=O)C=C(Sc2nc3ccccc3s2)c2ccccc21 | / | -0.2 | / | 73.6*
